Measurements: PubChem BioAssay AID1159580 (chemical genetic matrix, 2015)
The whole screen tested about 5,500 compounds, of which about 2,000 (36%) were called active. About 18% were inconclusive and are not listed. Cut-off read from the data, not from the text of the source: active = normalized growth mostly below about 0.91 (no sharp cut-off); inconclusive = no clear call, values can overlap the other calls; inactive = mostly above about 0.92. Some of the results follow.

Assay: chemical genetic growth profiling, strain panel (AID 1159580);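 note: tested at 20 µM; growth read once vehicle control cultures reached saturation at 30 °C; 1 = growth at the plate median or of vehicle wells; lower values mean less growth of the strain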
Settings: growth OD

Measured: normalized growth

CC(C)CC1NC(=O)CNC1=O (stereo not given)
inactive: S. cerevisiae deletion strains, locus YBR021W, strain FUR4, active compounds read low 1.03 | S. cerevisiae deletion strains, locus YBR229C, strain ROT2, active compounds read low 0.953 | S. cerevisiae deletion strains, locus YCL029C, strain bik1, active compounds read low 0.965 | S. cerevisiae deletion strains, locus YDL035C, strain GPR1, active compounds read low 0.992 | S. cerevisiae deletion strains, locus YDL074C, strain BRE1, active compounds read low 1.04 | S. cerevisiae deletion strains, locus YDL101C, strain DUN1, active compounds read low 0.974 | S. cerevisiae deletion strains, locus YDL185W, strain tfp1, active compounds read low 0.963 | S. cerevisiae deletion strains, locus YDL192W, strain arf1, active compounds read low 0.992 | S. cerevisiae deletion strains, locus YDR101C, strain arx1, active compounds read low 1.01 | S. cerevisiae deletion strains, locus YDR150W, strain NUM1, active compounds read low 0.984 | S. cerevisiae deletion strains, locus YDR162C, strain NBP2, active compounds read low 0.937 | S. cerevisiae deletion strains, locus YDR318W, strain mcm21, active compounds read low 0.98 | S. cerevisiae deletion strains, locus YDR388W, active compounds read low 0.989 | S. cerevisiae deletion strains, locus YDR502C, strain sam2, active compounds read low 0.987 | S. cerevisiae deletion strains, locus YEL061C, strain CIN8, active compounds read low 0.989 | S. cerevisiae deletion strains, locus YER110C, active compounds read low 0.976 | S. cerevisiae deletion strains, locus YER155C, strain BEM2, active compounds read low 1.01 | S. cerevisiae deletion strains, locus YER167W, strain BCK2, active compounds read low 1 | S. cerevisiae deletion strains, locus YGL078C, strain dbp3, active compounds read low 0.978 | S. cerevisiae deletion strains, locus YGL086W, strain mad1, active compounds read low 1.03 | S. cerevisiae deletion strains, locus YGL248W, strain PDE1, active compounds read low 0.981 | S. cerevisiae deletion strains, locus YGR078C, strain PAC10, active compounds read low 0.969 | S. cerevisiae deletion strains, locus YGR135W, strain pre9, active compounds read low 0.966 | S. cerevisiae deletion strains, locus YGR252W, strain gcn5, active compounds read low 0.958 | S. cerevisiae deletion strains, locus YHR030C, strain SLT2, active compounds read low 1 | S. cerevisiae deletion strains, locus YHR079C, strain IRE1 (second series), active compounds read low 1.01 | S. cerevisiae deletion strains, locus YHR094C, strain hxt1, active compounds read low 0.972 | S. cerevisiae deletion strains, locus YHR129C, strain ARP1, active compounds read low 0.997 | S. cerevisiae deletion strains, locus YHR200W, strain rpn10, active compounds read low 0.971 | S. cerevisiae deletion strains, locus YIL066C, strain RNR3, active compounds read low 0.981 | S. cerevisiae deletion strains, locus YIL073C, strain SPO22, active compounds read low 0.986 | S. cerevisiae deletion strains, locus YIL125W, strain kgd1, active compounds read low 0.987 | S. cerevisiae deletion strains, locus YIR030C, strain dcg1, active compounds read low 0.995 | S. cerevisiae deletion strains, locus YJL095W, strain BCK1, active compounds read low 0.964 | S. cerevisiae deletion strains, locus YJL134W, strain LCB3, active compounds read low 0.992 | S. cerevisiae deletion strains, locus YJL168C, strain set2, active compounds read low 0.991 | S. cerevisiae deletion strains, locus YJL187C, strain SWE1 (second series), active compounds read low 0.969 | S. cerevisiae deletion strains, locus YJR043C, strain POL32, active compounds read low 0.977 | S. cerevisiae deletion strains, locus YJR075W, strain HOC1, active compounds read low 0.993 | S. cerevisiae deletion strains, locus YKL009W, strain mrt4, active compounds read low 1.02 | S. cerevisiae deletion strains, locus YKL068W, active compounds read low 0.985 | S. cerevisiae deletion strains, locus YKL085W, strain MDH1 (second series), active compounds read low 1.02 | S. cerevisiae deletion strains, locus YKL085W, strain MDH1, active compounds read low 1.02 | S. cerevisiae deletion strains, locus YKL190W, strain CNB1, active compounds read low 0.981 | S. cerevisiae deletion strains, locus YKR001C, strain vps1, active compounds read low 1.01 | S. cerevisiae deletion strains, locus YLR039C, strain RIC1, active compounds read low 0.964 | S. cerevisiae deletion strains, locus YLR058C, strain SHM2, active compounds read low 0.979 | S. cerevisiae deletion strains, locus YLR102C, strain apc9, active compounds read low 0.993 | S. cerevisiae deletion strains, locus YLR262C, strain YPT6, active compounds read low 0.938 | S. cerevisiae deletion strains, locus YLR268W, strain sec22, active compounds read low 1.01 | S. cerevisiae deletion strains, locus YLR330W, strain CHS5, active compounds read low 1 | S. cerevisiae deletion strains, locus YLR342W, strain FKS1 (second series), active compounds read low 1.05 | S. cerevisiae deletion strains, locus YLR371W, strain rom2, active compounds read low 0.98 | S. cerevisiae deletion strains, locus YLR418C, strain cdc73, active compounds read low 0.974 | S. cerevisiae deletion strains, locus YML016C, strain PPZ1, active compounds read low 0.99 | S. cerevisiae deletion strains, locus YML032C, strain rad52, active compounds read low 0.959 | S. cerevisiae deletion strains, locus YML124C, strain tub3, active compounds read low 0.982 | S. cerevisiae deletion strains, locus YMR078C, strain ctf18, active compounds read low 0.964 | S. cerevisiae deletion strains, locus YMR223W, strain ubp8, active compounds read low 0.988 | S. cerevisiae deletion strains, locus YMR307W, strain GAS1, active compounds read low 1.02 | S. cerevisiae deletion strains, locus YNL067W, strain RPL9B, active compounds read low 0.971 | S. cerevisiae deletion strains, locus YNL128W, strain TEP1, active compounds read low 0.969 | S. cerevisiae deletion strains, locus YNL153C, strain GIM3, active compounds read low 0.951 | S. cerevisiae deletion strains, locus YNL233W, strain BNI4, active compounds read low 0.997 | S. cerevisiae deletion strains, locus YNL250W, strain rad50, active compounds read low 0.988 | S. cerevisiae deletion strains, locus YNL271C, strain bni1, active compounds read low 0.983 | S. cerevisiae deletion strains, locus YNL298W, strain CLA4, active compounds read low 0.973 | S. cerevisiae deletion strains, locus YNL307C, strain MCK1, active compounds read low 0.984 | S. cerevisiae deletion strains, locus YNR052C, strain pop2, active compounds read low 0.981 | S. cerevisiae deletion strains, locus YOL012C, strain htz1 0.849 | S. cerevisiae deletion strains, locus YOL147C, strain pex11, active compounds read low 0.99 | S. cerevisiae deletion strains, locus YOR061W, strain CKA2, active compounds read low 0.968 | S. cerevisiae deletion strains, locus YOR069W, strain VPS5, active compounds read low 0.996 | S. cerevisiae deletion strains, locus YOR136W, strain idh2, active compounds read low 1.01 | S. cerevisiae deletion strains, locus YOR144C, strain elg1, active compounds read low 0.978 | S. cerevisiae deletion strains, locus YOR184W, strain ser1, active compounds read low 0.974 | S. cerevisiae deletion strains, locus YOR316C, strain cot1, active compounds read low 0.976 | S. cerevisiae deletion strains, locus YPL055C, strain LGE1, active compounds read low 1.01 | S. cerevisiae deletion strains, locus YPL241C, strain CIN2, active compounds read low 0.992 | S. cerevisiae deletion strains, locus YPR119W, strain clb2, active compounds read low 0.985 | S. cerevisiae deletion strains, locus YPR141C, strain kar3, active compounds read low 0.984 | S. cerevisiae deletion strains, locus YPR163C, strain tif3, active compounds read low 0.974 | S. cerevisiae deletion strains, locus YPR167C, strain met16, active compounds read low 1 | S. cerevisiae deletion strains, strain wtn01, active compounds read low 1.02 | S. cerevisiae strains, strain wild type, active compounds read low 0.985
